From ChEMBL document CHEMBL4513146, “CO-ADD screening of Karazin Kharkiv National University (Ukraine) compounds”
Entries with a potency or affinity are not part of this list.

Legend:
Staphylococcus aureus = details: Concentration 32 ug.mL-1;; ASSAY_TEST Inhibition of Bacterial Growth; detection method Absorption (OD600); MEDIA CAMHB; plate type 384well; NBS; CORNING #3640; time 18 hr
Escherichia coli = details: Concentration 32 ug.mL-1;; ASSAY_TEST Inhibition of Bacterial Growth; detection method Absorption (OD600); MEDIA CAMHB; plate type 384well; NBS; CORNING #3640; time 18 hr

| SMILES | Inhibition (Staphylococcus aureus) [%] | Inhibition (Escherichia coli) [%] |
| --- | --- | --- |
| O=S(=O)(c1cccn2cnnc12)N(Cc1ccc(F)cc1)c1ccc(F)c(F)c1 | 8.71 | -1.75 |
| Cc1cccc(NC(=O)c2ccc3nn(CC(=O)N4CCc5ccccc5C4)c(=O)n3c2)c1 | -5.11 | -8.84 |
| COc1ccccc1-n1ccn2c(SCC(=O)Nc3ccc(C)cc3C)nnc2c1=O | 14.03 | -4.75 |
| O=C(Cn1nc2c(N3CCOCC3)nccn2c1=O)Nc1ccccc1Br | 17.91 | 6.7 |
| Cc1ccc(NC(=O)Cn2nc3c(N4CCOCC4)nc4ccccc4n3c2=O)cc1C | 6.57 | -0.21 |
| CCc1nnc2c(S(=O)(=O)N(Cc3cccc(OC)c3)c3cccc(C)c3)cccn12 | 10.64 | -1.22 |
| O=C(Cn1nc2ccc(SCc3ccc(Cl)cc3)nn2c1=O)NCc1ccc2c(c1)OCO2 | -2.67 | -11.22 |
| Cc1ccc(NC(=O)Cn2nc3c(N4CC(C)CC(C)C4)nccn3c2=O)c(F)c1 (stereo not given) | 10.72 | 1.48 |
| COc1ccc(CN(c2ccc(C(C)C)cc2)S(=O)(=O)c2cccn3cnnc23)cc1 | 4.26 | 1.37 |
| CC1CCc2c(sc3ncn4c(=O)n(CC(=O)Nc5ccc6c(c5)CCC6)nc4c23)C1 (stereo not given) | 4.65 | -2.81 |
| O=c1c2sccc2n2c(=O)n(Cc3cccc(Br)c3)nc2n1Cc1cccs1 | -27.59 | -23.42 |
| O=C(CSc1nnc2c(=O)n(Cc3ccc(F)cc3)ccn12)NC1CCCC1 | 13.37 | -4.53 |
| O=C(Cn1nc2c(SCc3ccc(Cl)cc3)nccn2c1=O)N1CCN(c2ccccc2)CC1 | -0.6 | -2.68 |
| CCOc1ccccc1CNC(=O)CCc1nnc2ccc(-c3ccc(C)cc3)nn12 | 9.96 | -0.64 |
| Cc1ccccc1N1CCN(c2nccn3c(=O)n(CC(=O)NCc4cc(F)cc(F)c4)nc23)CC1 | 9.65 | -0.75 |
